We go through 40 compounds from PubChem BioAssay (NCI).

About 83,000 compounds went through this panel and 20% of them were active in at least one assay; those are over-represented in the sample as a whole.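 Compound tested at a single concentration for 48 hours in 96-well plates; a percent growth value below 10 was scored as active.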 A number with no mark means an inactive call. Activity calls are given as the source filed them.

One test has as its system NCI-H23 lung. The test can be described thus: NCI-60 one-dose screen, 48 h (100 = growth as untreated, 0 = no growth, -100 = all killed). The conditions noted are these: 10 µM unless noted.
Turning to `COc1ccc(N2C(=O)/C(=C/C(Cl)=C/c3ccc([N+](=O)[O-])cc3)SC2=S)cc1`, the growth is -1.85% (active).
Take `COc1ccc(C2=C/C(=C\c3ccccc3O)C(=O)N2Cc2ccccc2)cc1`: the growth was 85.9%.
With `COC(=O)[C@H]1Cc2c([nH]c3ccccc23)[C@H](c2ccc3c(c2)OCO3)N1`, the growth is 99.7%.
Turning to `O=C(Nc1ncc(Cc2ccccc2)s1)c1ccc2c(c1)OCCO2`, the growth is 30.8%.
Same read-out and setting: then `CC(=O)CC(=O)c1ccccc1.[Cu+2]`, with 97.1%; and `COC1CC(O)C2=C(CC3C(/C(C)=C\CC=C(C)C)CCC3(C)O2)C1=O` (configuration not stated), with 97.9%.
For `Nc1c(C(=O)c2ccc(Cl)cc2)sc(Nc2ccccc2)c1-c1nc2ccccc2s1`, the growth is 17%.
Take `C=CC(=O)Nc1ccc2ncnc(Nc3cccc(NS(=O)(=O)CCC)c3Cl)c2c1`: the growth was 68.9%.
Regarding `CCN1C(=O)N(CC)C2C1NC(=S)N2/N=C/C=C/c1ccccc1` (configuration not stated), the growth was 21.4%.
As to `Oc1cccc2c1NCCC2`, the growth was 13.6%.
For the compound `CCOC(=O)c1cnc2sc(-c3ccc(OC)cc3)nc2c1Cl`, the growth was 82%.
Same read-out and setting: with `Cc1ccc2nc(/C=C/c3ccc(N(C)C)cc3)cc(C)c2c1` the figure was 42.1%.
Same read-out and setting: then `C=CCOC(=O)C1=C(C)N(CC)C(=O)N(CC)C1c1c(Cl)n(C)c2ccccc12` (configuration not stated), with 78.7%; and `C=C(C)[C@@H]1CC[C@]2(COC(=O)c3cccnc3)CC[C@]3(C)[C@H](CC[C@@H]4[C@@]5(C)CCCN(C(=O)c6cccnc6)C(C)(C)[C@@H]5CC[C@]43C)[C@@H]12`, with 42.6%.
Take `COc1ccc(C2=NN3C(C2)c2cc(Br)ccc2OC3c2ccncc2)cc1` (configuration not stated): the growth was 81.8%.
On to `C=CC(=O)NCc1cccc(Nc2ncc(Br)c(NCCCNC(=O)C3CCC3)n2)c1`, for which the growth is -37% (active).
For `O=C(O)/C=C/c1cn(-c2ccccc2)nc1-c1ccc(F)cc1`, the growth is 96.2%.
For `CCNCCNc1c(C)c(-c2ccc(C(F)(F)F)cc2)c(C#N)c2nc3ccccc3n12`, the growth was 90%.
The same measure, in the same setting: with `O=C1CCc2c(sc3[nH]c(=S)n(-c4cc(C(F)(F)F)cc(C(F)(F)F)c4)c(=O)c23)C1` the figure was -10.7% (active); with `COc1cc2cc(Oc3ccc(NC(=O)Nc4ccc(F)c(C(F)(F)F)c4)cc3)c(C)nc2cc1OCCN1CCCCC1`, 34.2%; with `Cc1ccc2c(c1)CC(O)CC1C(=O)N(CCO)CC(=O)N21` (configuration not stated), 99.3%.
Turning to `CC(C)(C)CC(C)(C)Nc1c(-c2c(O)c3ccccc3oc2=O)nc2sccn12`, the growth was 97.9%.
`O=C1NC(=O)C(=Cc2cc(-c3ccc(Cl)cc3)n(-c3ccccc3)n2)C(=O)N1`: the growth was 99.3%.
On the same count and under the same terms, with `CCOC(=O)c1c2c(n3ccc(NC(=O)CCN4CCCC4)cc13)C(=O)c1ncccc1C2=O` the figure was -72.5% (active); with `COc1ccc(-c2ccc(-c3ccc(C(=N)N)o3)o2)cc1`, 35.6%.
For `CC(C)c1nc(N(C)S(C)(=O)=O)nc(-c2ccc(F)cc2)c1/C=C/C(=O)C[C@@H](O)CC(=O)O`, the growth is 99.8%.
For `CCOc1cc(\C=N/N=C(N)/C(N)=N\N=C/c2ccc(O)c(OCC)c2)ccc1O`, the growth was 97.7%.

Another test deals with NCI-H226 lung. Described as above. The conditions noted are these: 10 µM unless noted.
As for `C=C1C(=O)O[C@H]2[C@H]1CC/C(COC(=O)NCc1ccc(Cn3c(=O)sn(CCCC)c3=O)cc1)=C\CC[C@@]1(C)O[C@@H]21`, the growth is 78.5%.
On to `O=C(Nc1ncc(Cc2ccccc2)s1)c1cc(-c2ccccc2)nc2ccccc12`, for which the growth is 89.3%.
Turning to `CC(=O)Oc1ccccc1C(=O)N(Cc1ccc2c(Cl)cc(Cl)c(O)c2n1)c1ccccc1`, the growth was 66.4%.
Consider `O=C(Nc1ccccc1)Nc1ccccc1CNc1nc(Nc2ccc(OCCN3CCCC3)cc2)ncc1Cl`, for which the growth was 89.4%.
For the compound `C#Cc1ccc(NC(=O)Cc2ccc(/C=C/C(=O)c3nccn3C)cc2)cc1`, the growth was 90.6%.
Regarding `O=C(O)c1nn(-c2ccc(Cl)cc2)nc1N1CCCC1`, the growth was 90.8%.
In the case of `CCc1ccc(Cc2cnc(NC(=O)c3cc(C)oc3C)s2)cc1`, the growth is 66.3%.
On the same count and under the same terms, with `O=C(NCCN1CCOCC1)c1cncnc1Nc1ccc2c(ccn2Cc2ccccn2)c1` the figure was 95.2%.
As for `CC/C(=C(/c1ccc(Cl)cc1)c1ccc(OCCN2CCCCCC2)cc1)c1ccccc1`, the growth is 97.6%.
For the compound `CC(=O)OCC(=O)O[C@@H]1C[C@]2(C(C)C)O[C@@]1(C)[C@@H]1CC[C@@H](C)[C@H]1[C@@H]2OC(=O)/C=C/c1ccccc1`, the growth is 68.4%.
Regarding `COc1ccc(C(=O)/C=C/c2ccc(C)cc2)cc1S(N)(=O)=O`, the growth is 83%.
`Cc1ccc(Nc2oc(-c3ccccc3)nc2[P+](c2ccccc2)(c2ccccc2)c2ccccc2)cc1`: the growth is -13.8% (active).
With `COc1ccc(N/N=C/c2ccc3c(c2)Sc2ccccc2N3C)cc1`, the growth was -68.4% (active).
With `COc1ccc(N2C(=O)/C(=C/C(Cl)=C/c3ccc([N+](=O)[O-])cc3)SC2=S)cc1`, the growth is -31% (active).
`COc1ccc(C2=C/C(=C\c3ccccc3O)C(=O)N2Cc2ccccc2)cc1`: the growth was 94.9%.
In the case of `COC(=O)[C@H]1Cc2c([nH]c3ccccc23)[C@H](c2ccc3c(c2)OCO3)N1`, the growth was 98.5%.
On to `O=C(Nc1ncc(Cc2ccccc2)s1)c1ccc2c(c1)OCCO2`, for which the growth is 12.8%.
Same read-out and setting: with `CC(=O)CC(=O)c1ccccc1.[Cu+2]` the figure was 114%; with `COC1CC(O)C2=C(CC3C(/C(C)=C\CC=C(C)C)CCC3(C)O2)C1=O` (configuration not stated), 101%.
The same measure, in the same setting: then `Nc1c(C(=O)c2ccc(Cl)cc2)sc(Nc2ccccc2)c1-c1nc2ccccc2s1`, with 49.9%; and `C=CC(=O)Nc1ccc2ncnc(Nc3cccc(NS(=O)(=O)CCC)c3Cl)c2c1`, with 46.7%; and `CCN1C(=O)N(CC)C2C1NC(=S)N2/N=C/C=C/c1ccccc1` (configuration not stated), with -10.1% (active).
For the compound `Oc1cccc2c1NCCC2`, the growth was 32.8%.
As for `CCOC(=O)c1cnc2sc(-c3ccc(OC)cc3)nc2c1Cl`, the growth was 99.2%.
As to `Cc1ccc2nc(/C=C/c3ccc(N(C)C)cc3)cc(C)c2c1`, the growth was 64.8%.
Take `C=CCOC(=O)C1=C(C)N(CC)C(=O)N(CC)C1c1c(Cl)n(C)c2ccccc12` (configuration not stated): the growth was 95.1%.
Turning to `C=C(C)[C@@H]1CC[C@]2(COC(=O)c3cccnc3)CC[C@]3(C)[C@H](CC[C@@H]4[C@@]5(C)CCCN(C(=O)c6cccnc6)C(C)(C)[C@@H]5CC[C@]43C)[C@@H]12`, the growth was 42.1%.
On the same count and under the same terms, with `COc1ccc(C2=NN3C(C2)c2cc(Br)ccc2OC3c2ccncc2)cc1` (configuration not stated) the figure was 92.7%; with `C=CC(=O)NCc1cccc(Nc2ncc(Br)c(NCCCNC(=O)C3CCC3)n2)c1`, -0.669% (active); with `O=C(O)/C=C/c1cn(-c2ccccc2)nc1-c1ccc(F)cc1`, 95.1%.
In the case of `CCNCCNc1c(C)c(-c2ccc(C(F)(F)F)cc2)c(C#N)c2nc3ccccc3n12`, the growth is 84.8%.
With `O=C1CCc2c(sc3[nH]c(=S)n(-c4cc(C(F)(F)F)cc(C(F)(F)F)c4)c(=O)c23)C1`, the growth is -19% (active).
`COc1cc2cc(Oc3ccc(NC(=O)Nc4ccc(F)c(C(F)(F)F)c4)cc3)c(C)nc2cc1OCCN1CCCCC1`: the growth is 81.1%.
With `Cc1ccc2c(c1)CC(O)CC1C(=O)N(CCO)CC(=O)N21` (configuration not stated), the growth is 95.9%.
Turning to `CC(C)(C)CC(C)(C)Nc1c(-c2c(O)c3ccccc3oc2=O)nc2sccn12`, the growth was 88.9%.
As for `O=C1NC(=O)C(=Cc2cc(-c3ccc(Cl)cc3)n(-c3ccccc3)n2)C(=O)N1`, the growth was 82.5%.
As to `CCOC(=O)c1c2c(n3ccc(NC(=O)CCN4CCCC4)cc13)C(=O)c1ncccc1C2=O`, the growth was 63.6%.
Consider `COc1ccc(-c2ccc(-c3ccc(C(=N)N)o3)o2)cc1`, for which the growth is 78.2%.
Turning to `CC(C)c1nc(N(C)S(C)(=O)=O)nc(-c2ccc(F)cc2)c1/C=C/C(=O)C[C@@H](O)CC(=O)O`, the growth is 113%.
Same read-out and setting: then `CCOc1cc(\C=N/N=C(N)/C(N)=N\N=C/c2ccc(O)c(OCC)c2)ccc1O`, with 99.9%.
